The results in this text go back to PubChem BioAssay (Tox21).

Inconclusive results are not listed. A number with no mark means an inactive call. The source made the active and inactive calls. Calls come from the whole dose curve; as a rule, active = well fitted cell-killing curve with a large enough effect in the repeat runs; inconclusive = weak or mixed curves, or effect the other way; inactive = flat fitted curve, though single readings scatter.

Assay [1] is described as follows: cAMP Responsive Elements (CRE) small molecule antagonists, cell-based qHTS assay: qHTS cell viability counter screen (AID 2060913). Note: nearly all actives have a fitted effect of over 40% in size. As to conditions: CRE-bla HEK293T viability, CellTiter-Glo luminescence, 5 h; series mostly up to 92.4 µM. The method in brief:
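Viability of NKH477-stimulated (0.25 uM final) CRE-bla HEK293T cells is measured by CellTiter-Glo luminescence following 3 hrs compound exposure at 37 C.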
Background: In qHTS, concentration-response curves come from the screen itself.

Assay [2] is described as follows: cAMP Responsive Elements (CRE) small molecule agonists, cell-based qHTS assay: qHTS cell viability counter screen (AID 2060914). Note: nearly all actives have a fitted effect of over 50% in size. As to conditions: CRE-bla HEK293T viability, CellTiter-Glo luminescence, 5 h; series mostly up to 92.4 µM. Put shortly:
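In the same wells as the reporter read, viability of CRE-bla HEK 293T cells was quantified by CellTiter-Glo luminescence after a 3 h compound exposure.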
% is set by controls: 0 for no effect and ±100 for the full control effect.

Regarding `O=C1CCCCO1`, the Potency result in assay [1] and in assay [2] was “inactive” throughout.

With `CCNS(=O)(=O)c1ccc(C)cc1`, the Potency entry in assay [1] and in assay [2] was “inactive” each time.

Consider `CCCCN(CCCC)CCCC`, for which the Potency entry in assay [1] and in assay [2] was “inactive” each time.

For the compound `O=C1CN(/N=C/c2ccc([N+](=O)[O-])o2)C(=O)N1`, the Potency entry in assay [1] and in assay [2] was “inactive” in each case.

As for `CCCCCCCCCC(=O)N(C)C`, the Potency entry in assay [1] and in assay [2] was “inactive” in each case.

Turning to `SCCc1cnccn1`, the Potency result in assay [1] and in assay [2] was “inactive” each time.

Consider `Cc1cc(C(C)(C)C)c(O)c(C)c1Cn1c(=O)n(Cc2c(C)cc(C(C)(C)C)c(O)c2C)c(=O)n(Cc2c(C)cc(C(C)(C)C)c(O)c2C)c1=O`, for which the Potency entry in assay [1] and in assay [2] was “inactive” each time.

On to `Cc1cc(O)cc2c1O[C@](C)(CCC[C@H](C)CCC[C@H](C)CCCC(C)C)CC2`, for which the Potency result in assay [1] and in assay [2] was “inactive” throughout.

For `CCC(=O)c1ccc2c(c1)N(CCCN(C)C)c1ccccc1S2`, the Potency result in assay [1] and in assay [2] was “inactive” each time.

On to `CCN1CC(CCN2CCOCC2)C(c2ccccc2)(c2ccccc2)C1=O` (configuration not stated), for which the Potency result in assay [1] and in assay [2] was “inactive” throughout.

Take `CCCCCC1CCC(=O)O1` (configuration not stated): the Potency entry in assay [1] and in assay [2] was “inactive” in each case.

For the compound `CCN(CC)C(=O)c1cccc(C)c1`, the Potency result in assay [1] and in assay [2] was “inactive” each time.

Regarding `CCCCCCCCC(CCCCCC)C(=O)O` (configuration not stated), the Potency result in assay [1] and in assay [2] was “inactive” each time.

For the compound `C=C(C)C(=O)OCCC[Si](Cl)(Cl)Cl`, the Potency entry in assay [1] and in assay [2] was “inactive” each time.

Take `CO[Si](CCCn1c(=O)n(CCC[Si](OC)(OC)OC)c(=O)n(CCC[Si](OC)(OC)OC)c1=O)(OC)OC`: the Potency entry in assay [1] and in assay [2] was “inactive” in each case.

Consider `O=C(O)C(Cc1cc(I)c(O)c(I)c1)c1ccccc1` (configuration not stated), for which the Potency result in assay [1] and in assay [2] was “inactive” throughout.

Take `O=S(=O)(O)c1cc(S(=O)(=O)O)c2c(N=Nc3ccccc3)c(O)ccc2c1`: the Potency entry in assay [1] and in assay [2] was “inactive” throughout.

For `CC1(C)C(C=C(Cl)Cl)C1C(=O)OCc1cccc(Oc2ccccc2)c1` (configuration not stated), the Potency entry in assay [1] and in assay [2] was “inactive” throughout.

For the compound `c1ccc2c(c1)-c1cccc3c1c-2cc1ccccc13`, the Potency result in assay [1] and in assay [2] was “inactive” in each case.

Take `O=C(/C=C/c1ccccc1)OCCc1ccccc1`: the Potency result in assay [1] and in assay [2] was “inactive” throughout.

Take `O=C(Nc1ccccc1SSc1ccccc1NC(=O)c1ccccc1)c1ccccc1`: the Potency result in assay [1] and in assay [2] was “inactive” each time.

With `N=C(N)c1ccc(OCCCOc2ccc(C(=N)N)cc2)cc1`, the Potency entry in assay [1] and in assay [2] was “inactive” throughout.

On to `C=CC(C)=CCC=C(C)C`, for which the Potency result in assay [1] and in assay [2] was “inactive” in each case.

Turning to `Cc1ccc(S(=O)(=O)NC(=O)NC2CCCCCCC2)cc1`, the Potency entry in assay [1] and in assay [2] was “inactive” in each case.

On to `C1=CCC(c2ccccc2)CC1` (configuration not stated), for which the Potency entry in assay [1] and in assay [2] was “inactive” throughout.

Regarding `CC(C)c1cc(C(C)C)cc(C(C)C)c1`, the Potency entry in assay [1] and in assay [2] was “inactive” each time.

As to `ClC(Cl)Cl`, the Potency entry in assay [1] and in assay [2] was “inactive” in each case.

As to `O=C(O)c1ccc(C(=O)O)cc1`, the Potency result in assay [1] and in assay [2] was “inactive” throughout.

`CCOC(=O)c1ccc(O)cc1`: the Potency result in assay [1] and in assay [2] was “inactive” in each case.

In the case of `SC1CCCCC1`, the Potency result in assay [1] and in assay [2] was “inactive” each time.

For the compound `COC(=O)c1ccc(C)cc1`, the Potency result in assay [1] and in assay [2] was “inactive” in each case.

Consider `CNC(=O)c1c(I)c(NC(=O)CCCCC(=O)Nc2c(I)c(C(=O)O)c(I)c(C(=O)NC)c2I)c(I)c(C(=O)O)c1I`, for which the Potency result in assay [1] and in assay [2] was “inactive” each time.

`F[B-](F)(F)F`: the Potency result in assay [1] and in assay [2] was “inactive” each time.

Regarding `Cc1cccc(NC(=S)N(C)C)c1`, the Potency result in assay [1] and in assay [2] was “inactive” throughout.

`CCCCCCCCCCCCCCCCBr`: in assay [1], the viability change, negative = cytotoxic was -5.25% [at 18.9 µM]. Also, the activity change, negative = cytotoxicity in assay [2] is 6.55% [at 18.9 µM].

`CCCCCCC/C=C/C=O`: the Potency entry in assay [1] and in assay [2] was “inactive” each time.

As for `CNCCS(=O)(=O)O`, the Potency entry in assay [1] and in assay [2] was “inactive” each time.

As for `O=C(c1ccccc1)c1ccccc1`, the Potency entry in assay [1] and in assay [2] was “inactive” in each case.

For `CC(C)CCCCCCOC(=O)C1CCCCC1C(=O)OCCCCCCC(C)C` (configuration not stated), the Potency entry in assay [1] and in assay [2] was “inactive” throughout.

On to `CCCCCC1=CCCC1=O`, for which the Potency result in assay [1] and in assay [2] was “inactive” throughout.

Regarding `NC(=O)N1c2ccccc2C=Cc2ccccc21`, the Potency result in assay [1] and in assay [2] was “inactive” throughout.

For `Cc1cc(C(C)(C)C)c(O)c(C)c1CC1=NCCN1`, the Potency entry in assay [1] and in assay [2] was “inactive” in each case.

For the compound `O=c1oc(=O)c2cc3c(=O)oc(=O)c3cc12`, the Potency entry in assay [1] and in assay [2] was “inactive” throughout.

For the compound `Cc1cc(C)c(/C=C2\C(=O)Nc3ccccc32)[nH]1`, the Potency entry in assay [1] and in assay [2] was “inactive” in each case.

For the compound `CCOC(=O)c1cccc(N)c1`, the Potency result in assay [1] and in assay [2] was “inactive” each time.

Consider `O=C(O)c1ccc(Cl)c(Cl)c1`, for which the Potency entry in assay [1] and in assay [2] was “inactive” in each case.

As to `O=c1[nH]c(=O)c2ccccc2o1`, the Potency result in assay [1] and in assay [2] was “inactive” in each case.

With `C=CCCCCCCCCOC(C)=O`, the Potency entry in assay [1] and in assay [2] was “inactive” each time.

As for `CC1=C(C)C(=O)C(C(CCCCCC(=O)O)c2ccccc2)=C(C)C1=O` (configuration not stated), the Potency entry in assay [1] and in assay [2] was “inactive” in each case.

In the case of `CC(C)NCC(O)c1cc(O)cc(O)c1` (configuration not stated), the Potency result in assay [1] and in assay [2] was “inactive” in each case.

Take `C[N+](C)(CCOc1ccccc1)Cc1cccs1`: the Potency entry in assay [1] and in assay [2] was “inactive” throughout.

On to `CC(C)=C1CC[C@@H](C)CC1=O`, for which the Potency entry in assay [1] and in assay [2] was “inactive” throughout.

Regarding `CC(=O)CC(C)=O`, the Potency result in assay [1] and in assay [2] was “inactive” in each case.

In the case of `CCn1ccnc1CC1COc2ccccc2O1` (configuration not stated), the Potency entry in assay [1] and in assay [2] was “inactive” throughout.

Turning to `CCOc1ccccc1O[C@H](c1ccccc1)[C@H]1CNCCO1`, the Potency result in assay [1] and in assay [2] was “inactive” in each case.

For `CCCC(=O)C(C)=O`, the Potency result in assay [1] and in assay [2] was “inactive” throughout.
